This is an account of results in PubChem BioAssay (NCI).

Each structure is given as a SMILES string. Where “and” joins values, the source holds several entries; their conditions need not be identical. Identical values can stand only once. Compounds without any hit were thinned out: in the full panel of roughly 83,000, 20% have a hit.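 Treatment: one concentration, 48 hours, 96-well format. Scoring: percent growth, with anything below 10 considered active.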 Unmarked numbers belong to inactive results. Calls of active or inactive are those of the source.

The assay deals with HT29 colon. As to the kind of experiment: NCI-60 one-dose screen, 48 h (100 = growth as untreated, 0 = no growth, -100 = all killed). The conditions noted are these: 10 µM unless noted.
With `Cc1nn(-c2ccc(Cl)cc2)c2ncnc(N/N=C/c3ccccc3O)c12`, the growth was 20.1% and 31.1%.

For the molecule `CCN(CC)C(=S)SSC(=S)N(CC)CC`, the growth is 68.5% and 94.4%.

As for `Nc1nc(SC/C=C/CCl)c2[nH]cnc2n1`, the growth is 108% and 95.5%.

Take `CC1CCCC(=O)O1` (centres undefined): the growth is 106% and 99.8%.

`c1ccc(NCc2ccc3c(c2)OCO3)cc1`: the growth was 103% and 104%.

For the molecule `CN(Cc1ccccc1)Cc1ccccc1`, the growth is 102%.

With `O=[N+]([O-])c1ccc(N/N=C\c2cc(Br)ccc2O)nc1`, the growth is 27.8%.

For `O=C(Nc1ccc(Br)cc1)c1cc(Br)ccc1O`, the growth was 92.1% and 36.7%.

Regarding `CN(C)c1ccc(C(=C2C=CC(=[N+](C)C)C=C2)c2ccccc2Cl)cc1`, the growth is -38.3% (active) and -24% (active).

Turning to `O=C(Cc1cccc2ccccc12)N/N=C/c1ccc2c(c1)CCC2`, the growth is 62.4%.

Turning to `O=C(O)C1C2C=CC(C2)C1C(=O)O` (centres undefined), the growth was 94.3% and 14.4% and 104%.

As for `COc1cc(C(=O)c2ccc3c(c2)OCO3)cc(OC)c1OC`, the growth was 5.54% (active) and -1.28% (active).

As for `O=C(CCc1ccc(O)cc1)N/N=C/c1cc(Br)ccc1O`, the growth was 98.4%.

Take `CC(=O)Oc1cc(C(=O)O)cc(OC(C)=O)c1OC(C)=O`: the growth was 114% and 96.5%.
